High-throughput results: PubChem, Broad Institute
RAD52 inh: RAD52 DNA annealing inhibitors, primary screen, biochemical, FRET, single point, set 2 | inhibition, % at 18.7 µM | DNA repair protein RAD52 homolog (Homo sapiens), P43351 | recombinant RAD52 DNA annealing, FRET fluorescence | 360,000 compounds, 0.46% hits;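 active = every replicate showing at least 50% inhibition; inconclusive = mean inhibition at least 50% but not in every replicate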
Target sequence (P43351 whole entry, looked up): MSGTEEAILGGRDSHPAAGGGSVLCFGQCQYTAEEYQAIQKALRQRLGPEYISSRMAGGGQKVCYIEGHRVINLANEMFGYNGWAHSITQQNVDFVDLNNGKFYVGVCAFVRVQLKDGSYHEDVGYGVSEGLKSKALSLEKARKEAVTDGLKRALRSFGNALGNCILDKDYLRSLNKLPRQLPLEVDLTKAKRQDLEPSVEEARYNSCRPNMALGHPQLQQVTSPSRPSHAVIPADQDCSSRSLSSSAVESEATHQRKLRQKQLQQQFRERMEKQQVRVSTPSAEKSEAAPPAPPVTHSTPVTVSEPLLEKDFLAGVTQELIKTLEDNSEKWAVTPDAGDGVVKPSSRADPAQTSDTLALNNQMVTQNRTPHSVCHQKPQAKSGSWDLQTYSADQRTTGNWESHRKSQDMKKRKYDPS
DENV2 CPE rescue: inhibitors of DENV2 cytopathic effect, primary screen, cell-based, plate reader, single concentration; AID 651640, 2012; CPE inhibition, % at 9.99 µM; DENV2-infected cells, cytopathic effect rescue; 350,000 compounds, 1.7% hits; in the data active = CPE inhibition above about 20%, passing the limit was not always enough; inconclusive = no clear call, values can overlap the other calls; tested in BHK-21 cells
dFosB activator: activators of delta FosB homodimer, primary screen, biochemical, fluorescence polarization, TAMRA-CDK5 oligo, single point | Protein FosB (Mus musculus), P13346 | purified delta FosB; percent of positive-control signal above neutral wells | activation, % at 25 µM | 340,000 compounds, 0.99% hits;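 active = mean activation above about 17%, with every replicate also reaching it, limit read from the data, passing the limit was not always enough; inconclusive = only one of the two conditions met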
Target sequence (P13346 whole entry, looked up): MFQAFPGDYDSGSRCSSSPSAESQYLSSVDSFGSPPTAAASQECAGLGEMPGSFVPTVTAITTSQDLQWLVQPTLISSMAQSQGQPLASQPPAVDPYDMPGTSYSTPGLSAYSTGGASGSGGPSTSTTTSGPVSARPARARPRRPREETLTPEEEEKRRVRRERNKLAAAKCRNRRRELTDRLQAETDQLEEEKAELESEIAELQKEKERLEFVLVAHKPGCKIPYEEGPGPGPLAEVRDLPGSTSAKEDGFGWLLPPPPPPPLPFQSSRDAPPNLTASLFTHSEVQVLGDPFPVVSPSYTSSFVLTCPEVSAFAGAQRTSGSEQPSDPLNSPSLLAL
RAD54 inh: inhibitors of human RAD54 branch migration, primary screen, biochemical, fluorescence, single point; RAD54 Holliday junction branch migration, FAM/BHQ fluorescence; inhibition, % at 10.4 µM; 360,000 compounds, 0.14% hits; AID 602329, 2012;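 active = mean normalized replicate activity at least 40 and at least half of replicates scoring 40 or more; inconclusive = only one of the two criteria met; inactive = mean below 40 and under half of replicates reaching 40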;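 also: inhibitors cause a drop in the FAM fluorescence signal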
GSIS activator: GLuc luminescence reporter in INS-1E cells, primary screen for activators of glucose-dependent secretion of insulin. INS-1E GLuc reporter insulin secretion, 2-3 h. activation, % at 16.6 µM. 370,000 compounds, 0.61% hits. AID 743287, 2014;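 active = lowest replicate activation of at least 40%, so every replicate reaches that level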
MLL AF4-AF9 inh: inhibitors of AF4 peptide binding to AF9, primary screen, biochemical, AlphaScreen, biotin-AF4 peptide, FLAG-AF9, single point | Protein AF-9 (Homo sapiens), P42568 | inhibition, % at 10 µM | 350,000 compounds, 0.47% hits;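 active = every replicate reaching a set inhibition limit, whatever the replicate mean, cut at about 25% in these data; inconclusive = mean inhibition reaches that limit but some replicates miss it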
Of the large screens only hits and unclear results are named; the others gave an inactive call; ! = repeats disagree. Compounds with a hit are over-represented: about 3.1% of the library has one in this group of screens.

CC(=O)NC(Cc1ccccc1)C(=O)O (stereo not drawn)	DENV2 CPE rescue 56 (no result: GSIS activator)
CN(C)CCSc1nc(O)c(-c2ccccc2)c(=O)n1-c1ccccc1	none (no result: RAD54 inh, GSIS activator)
N#C[C@H]1[C@@H](c2ccccc2C2=CCCC2)[C@H](CO)N1C(=O)C1CCC1	none (no result: dFosB activator, RAD54 inh)
O=C(CCN1CCCCC1)NCC[C@H]1CC[C@H](NC(=O)C2CCCC2)[C@H](CO)O1	none (no result: dFosB activator)
COCCN(C[C@H]1[C@H](c2ccccc2)[C@@H](CO)N1C(C)=O)C(=O)c1ccncc1	DENV2 CPE rescue 26.3 (no result: dFosB activator)
CN1CCCCN2[C@H](CO)[C@H](c3ccc(-c4ccccc4)cc3)[C@H]2C1	DENV2 CPE rescue inconclusive (no result: dFosB activator)
CN(CC(=O)Nc1ccccc1C(=O)NC1CC1)Cc1ccccc1F	DENV2 CPE rescue 78 (no result: RAD54 inh)
COc1ccc2[nH]c(=O)c(CN(CCO)C(=O)c3ccccc3F)cc2c1	GSIS activator 67 (no result: DENV2 CPE rescue, MLL AF4-AF9 inh)
Cc1noc(C)c1NC(=O)Nc1ccc2c(c1)CC(=O)N([C@@H](C)CO)C[C@@H](C)[C@@H](CN(C)C(=O)NC1CCCCC1)O2	none (no result: dFosB activator)
COc1ccc(NC(=O)N2CCCCN3[C@H](CO)[C@@H](c4ccc(C#Cc5ccccc5)cc4)[C@H]3C2)cc1	RAD52 inh 69.8 (no result: dFosB activator, GSIS activator)
CN(C)C(=O)c1ccc(-c2ccc([C@@H]3[C@@H](CO)N4CCCCN(S(C)(=O)=O)C[C@H]34)cc2)cc1	MLL AF4-AF9 inh 30 (no result: dFosB activator)
Cc1cccc(C(=O)Oc2ccc(/C=N/NC(=O)c3ccccc3O)cc2)c1	none
O=C(c1cccnc1)N1C[C@H]2[C@@H](c3ccccc31)[C@@H](CO)N2C(=O)Nc1ccc(F)cc1	none (no result: dFosB activator)
O=C(CCN1CCOCC1)c1ccccc1	GSIS activator 105 (no result: RAD54 inh)
C[C@H](CO)N1C[C@H](C)[C@H](CN(C)C(=O)Nc2ccc(F)cc2)Oc2ccc(NC(=O)Cn3cnnn3)cc2CC1=O	none (no result: RAD52 inh, DENV2 CPE rescue, dFosB activator, RAD54 inh, MLL AF4-AF9 inh)
Clc1nc(-c2ccccc2)c2ccccc2n1	none
Cc1noc(C)c1NC(=O)N(C)C[C@@H]1Oc2ccc(NC(=O)NC3CCCCC3)cc2CC(=O)N([C@@H](C)CO)C[C@H]1C	DENV2 CPE rescue 24 (no result: dFosB activator)
Cn1c(C(=O)N/N=C/c2ccccc2)cc2ccccc21	DENV2 CPE rescue 88
Cc1noc(C)c1S(=O)(=O)Nc1ccc2c(c1)C(=O)N([C@H](C)CO)C[C@@H](C)[C@H](CN(C)C(=O)Nc1cccc3ccccc13)O2	none (no result: dFosB activator)
CCC1CCCCN1S(=O)(=O)c1ccc(C(=O)N(CCCN(C)C)c2nc3cc4c(cc3s2)OCO4)cc1 (stereo not drawn)	dFosB activator 24 (no result: GSIS activator)
C[C@@H]1CN([C@H](C)CO)C(=O)c2cccc(NC(=O)C3CC3)c2O[C@H]1CN(C)CC1CCCCC1	DENV2 CPE rescue 75 (no result: dFosB activator)
COCC(=O)N1CCCCN2[C@H](CO)[C@@H](c3ccc(-c4ccccc4)cc3)[C@H]2C1	DENV2 CPE rescue 40 (no result: dFosB activator)
O=[N+]([O-])c1ccc2nc(NCCCO)nc(-c3ccccc3)c2c1	none (no result: RAD52 inh, DENV2 CPE rescue, RAD54 inh, MLL AF4-AF9 inh)
C[C@@H]1CCCCO[C@@H](CN(C)Cc2ccc3c(c2)OCO3)[C@H](C)CN([C@H](C)CO)C(=O)c2cc(NS(=O)(=O)c3cccs3)ccc2O1	DENV2 CPE rescue 38 (no result: RAD52 inh, dFosB activator, MLL AF4-AF9 inh)
COc1ccc(S(=O)(=O)Nc2cccc3c2O[C@H](CN(C)S(=O)(=O)c2ccc(C)cc2)[C@@H](C)CN([C@H](C)CO)C3=O)cc1	none (no result: RAD52 inh, dFosB activator, MLL AF4-AF9 inh)
Cc1cc(C(=O)OCC(=O)NCc2ccccc2)c2ccccc2n1	GSIS activator 67
O=C(CN1CCOCC1)N1CCCCN2[C@H](C1)[C@H](c1ccc(-c3ccccc3)cc1)[C@@H]2CO	none (no result: dFosB activator)
OC1(C#Cc2c(-c3ccsc3)sc3ccccc23)CCCCC1	GSIS activator 88 (no result: dFosB activator, RAD54 inh)
O=C(C[C@@H]1C=C[C@@H](NC(=O)Nc2cc(F)ccc2F)[C@H](CO)O1)NCc1ccc2c(c1)OCO2	none (no result: dFosB activator)
COc1ccc(NC(=O)N2CC[C@@H]3[C@H]2c2cc(-c4cccc(F)c4)ccc2N(C)[C@H]3CO)cc1	none (no result: RAD52 inh, DENV2 CPE rescue, dFosB activator)
CN(C)CCNc1cccc2sc3ccc(O)cc3c(=O)c12	MLL AF4-AF9 inh 38 (no result: dFosB activator, RAD54 inh, GSIS activator)
CO[C@H]1CN(C)C(=O)c2cc(NC(=O)Nc3cc(Cl)cc(Cl)c3)ccc2OC[C@@H](C)NC[C@@H]1C	RAD52 inh 59 (no result: DENV2 CPE rescue, dFosB activator, RAD54 inh, MLL AF4-AF9 inh)
COc1ccc(S(=O)(=O)N(C)C[C@@H]2Oc3ccc(NS(=O)(=O)c4ccccc4)cc3C(=O)N([C@H](C)CO)C[C@H]2C)cc1	DENV2 CPE rescue 133 (no result: RAD52 inh, dFosB activator, MLL AF4-AF9 inh)
COCC(=O)N1CC2(CN(Cc3ccc(OC)cc3)C2)c2c([nH]c3cc(OC)ccc23)[C@@H]1CO	none (no result: dFosB activator, RAD54 inh)
CCN1[C@@H]2Cn3c(ccc(-c4cccc(F)c4)c3=O)[C@H]1[C@@H](C(=O)N(C)C)[C@@H]2CO	none (no result: dFosB activator)
CCCc1cn(CC[C@H]2CC[C@@H](NC(=O)Cc3cccnc3)[C@H](CO)O2)nn1	none (no result: DENV2 CPE rescue, dFosB activator)
CCCCCc1c(-c2ccc(Cl)cc2)ncn1CCc1ccccc1OC	DENV2 CPE rescue 21 (no result: dFosB activator, RAD54 inh)
CCC(=O)N(C)C[C@H]1Oc2cc(C#CCN(C)C)ccc2S(=O)(=O)N([C@H](C)CO)C[C@@H]1C	none (no result: dFosB activator)
C[C@@H]1CN([C@@H](C)CO)C(=O)c2cc(NC(=O)C3CC3)ccc2O[C@@H]1CN(C)Cc1ccc(Oc2ccccc2)cc1	DENV2 CPE rescue 79 (no result: dFosB activator)
CN1C(=O)c2cc(NC(=O)c3ccc(F)cc3)ccc2OC[C@H]2O[C@H](CC(=O)O)CC[C@@H]21	none (no result: dFosB activator)
CN(C)CCCN(C(=O)c1ccc(S(=O)(=O)N2CCCCCC2)cc1)c1nc2cc3c(cc2s1)OCO3	none (no result: dFosB activator)
Cc1c(NC(=O)c2cc(-c3cccc(Cl)c3)on2)c(=O)n(-c2ccccc2)n1C	none
COC(=O)C1=C(C)N(Cc2cccc(C(F)(F)F)c2)C(=NCc2ccc3c(c2)OCO3)NC1c1ccccc1 (stereo not drawn)	none (no result: dFosB activator, RAD54 inh, GSIS activator)
CCCN1[C@@H]2c3ccc(-c4cccnc4)c(=O)n3C[C@@H]2[C@@H](CO)[C@@H]1C(=O)NC1CCCC1	none (no result: dFosB activator, RAD54 inh)
Cc1ccc(NC(=O)[C@H](NC(=O)[C@@H]2Cc3ccccc3CN2)c2ccccc2)cc1	none
O=C(NC1CCCCC1)N[C@H]1C=C[C@H](CC(=O)N2CCOCC2)O[C@@H]1CO	none (no result: dFosB activator)
CC1(c2nnc(Cc3ccccc3)o2)CC(c2ccc([N+](=O)[O-])cc2)=NO1 (stereo not drawn)	DENV2 CPE rescue 31
Cc1cn(C2CC(O)C(O)C(CO)O2)c(=O)[nH]c1=O (stereo not drawn)	none (no result: dFosB activator, RAD54 inh)
COc1ccc(CC(=O)c2ccc(OC)c(OC)c2)cc1	GSIS activator 71 (no result: RAD54 inh)
O=C(Nc1ccc(S(=O)(=O)NC2=NCCCCC2)cc1)c1cccs1	DENV2 CPE rescue 65.4
